Results from PMC5540273 (PLoS ONE, 2017).

Legend:
Settings in all cases: concentration: 1 μM, replicates: in singlicate; n = 1
BRSK1 = tested on: BRSK1
BRSK2 = tested on: BRSK2
BTK = tested on: BTK
BUB1 = tested on: BUB1
CAMK1B = tested on: CAMK1B
CAMK1D = tested on: CAMK1D
CAMK1G = tested on: CAMK1G
CAMK1 = tested on: CAMK1
CAMK2A = tested on: CAMK2A
CAMK2B = tested on: CAMK2B
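Further: KINOMEscan kinase panel screen.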

Structure (SMILES) | %Inh (BRSK1) [%] | %Inh (BRSK2) [%] | %Inh (BTK) [%] | %Inh (BUB1) [%] | %Inh (CAMK1B) [%] | %Inh (CAMK1D) [%] | %Inh (CAMK1G) [%] | %Inh (CAMK1) [%] | %Inh (CAMK2A) [%] | %Inh (CAMK2B) [%]
CN1c2ccc(-c3ccc(C(=O)NCCO)cc3)cc2-c2[nH]ncc2S1(=O)=O | 0 | 15 | 6 | 0 | 23 | 45 | 0 | 49 | 67 | 66
COc1cc2ncnc(Nc3ccc(OCc4ccccc4Br)c(Cl)c3)c2cc1OC.Cl [GI261590] | 0 | 37 | 0 | 66 | 21 | 0 | 0 | 12 | 0 | 0
Cn1ccc2ncnc(Oc3ccc(NC(=O)Nc4cccnc4)c(Cl)c3)c21 | 6 | 0 | 0 | 5 | 0 | 0 | 27 | 21 | 0 | 18
Cl.c1ccc(Cn2ccc3cc(Nc4ncnc5ccccc45)ccc32)cc1 [GW275568] | 0 | 20 | 0 | 0 | 34 | 27 | 8 | 24 | 9 | 0
c1ccc(-c2ccc3c(-c4ccnc(Nc5ccc6c(c5)OCCO6)n4)cnn3n2)cc1 [GW818941] | 0 | 0 | 14 | 28 | 12 | 8 | 0 | 29 | 0 | 5
CC(=O)Nc1n[nH]c2ncc(-c3ccccc3)cc12 [SB-548492] | 21 | 0 | 0 | 0 | 0 | 18 | 0 | 35 | 4 | 0
Cl.O=S(=O)(c1cccc(F)c1)c1ccc(Nc2ncnc3cc(Br)sc23)cc1Cl [GSK306886] | 0 | 0 | 0 | 0 | 38 | 10 | 0 | 2 | 0 | 0
Fc1ccc(Nc2nccc(-c3c(-c4ccc(Cl)cc4)nn4ncccc34)n2)cc1F [GW829058] | 0 | 4 | 75 | 35 | 13 | 32 | 0 | 22 | 16 | 18
O=C(c1ccc(-c2cc(-c3c[nH]nc3-c3ccccn3)ccn2)cc1)N1CCCC1 [GW792479] | 0 | 2 | 24 | 20 | 0 | 30 | 0 | 32 | 1 | 5
FC(F)(F)c1ccc(-c2cc(-c3c[nH]nc3-c3ccccn3)ccn2)cc1 [GW599550] | 0 | 0 | 0 | 55 | 35 | 22 | 1 | 23 | 0 | 0
Nc1n[nH]c2nnc(-c3ccccc3)cc12 [SB-517389] | 0 | 0 | 0 | 0 | 38 | 28 | 0 | 15 | 0 | 0
FC(F)(F)c1cc(Nc2nccc(-c3c(-c4ccc(Cl)cc4)nn4ncccc34)n2)ccc1Cl [GW829351] | 0 | 0 | 0 | 19 | 0 | 0 | 0 | 0 | 30 | 27
Nc1nc(-c2ccc3c(N)n[nH]c3c2)cc(N2CCC[C@@H](C(=O)Nc3ccccc3)C2)n1.O=C(O)C(F)(F)F.O=C(O)C(F)(F)F [GSK2288359] | 0 | 0 | 0 | 0 | 26 | 11 | 0 | 5 | 0 | 0
Cl.Fc1ccccc1COc1ccc(Nc2ncnc3ccc(-c4nnc(C(F)(F)F)o4)cc23)cc1Cl [GW424170] | 0 | 0 | 0 | 0 | 0 | 8 | 0 | 13 | 0 | 0
O=C(Nc1ccccc1F)NC1CCN(c2ccnc(Nc3ccc(F)cc3)n2)C1 (centres unmarked) [GSK1379722] | 17 | 0 | 12 | 44 | 0 | 0 | 0 | 0 | 0 | 0
Cn1ccc2ncnc(Nc3ccc(Oc4cccc(Cl)c4)c(Cl)c3)c21 | 13 | 0 | 0 | 12 | 0 | 11 | 5 | 22 | 9 | 0
CS(=O)(=O)CCNCc1ccc(-c2ccc3ncnc(Nc4ccc(OCc5ccccc5)c(Cl)c4)c3c2)o1.Cl [GW574783] | 1 | 0 | 0 | 26 | 0 | 4 | 27 | 14 | 0 | 0
